In PubChem BioAssay (NCI):
The panel holds about 83,000 compounds, 20% with a hit somewhere; the sample as a whole holds those more often.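 Assay: single dose, 48 h. Readout: percent growth (0 = no net growth; negative = cell death). Active: <10.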 Unmarked numbers belong to inactive results. Active and inactive are the calls of the source.

How the values were obtained:
Test in all cases: NCI-60 one-dose screen, 48 h (100 = growth as untreated, 0 = no growth, -100 = all killed)
HCT-15 colon = details: 10 µM unless noted
HT29 colon = details: 10 µM unless noted
SNB-75 CNS = details: 10 µM unless noted
SNB-19 CNS = details: 10 µM unless noted
U251 CNS = details: 10 µM unless noted
PC-3 prostate = details: 10 µM unless noted
SK-MEL-5 melanoma = details: 10 µM unless noted
UACC-62 melanoma = details: 10 µM unless noted
LOX IMVI melanoma = details: 10 µM
SK-MEL-28 melanoma = details: 10 µM unless noted
SK-MEL-2 melanoma = details: 10 µM unless noted
EKVX NSCLC = details: 10 µM unless noted
SN12C renal = details: 10 µM unless noted
UO-31 renal = details: 10 µM unless noted
TK-10 renal = details: 10 µM unless noted
ACHN renal = details: 10 µM unless noted
CAKI-1 renal = details: 10 µM unless noted
A498 renal = details: 10 µM unless noted
CCRF-CEM leukemia = details: 10 µM unless noted
MOLT-4 leukemia = details: 10 µM unless noted

| Structure (SMILES) | growth (HCT-15 colon) | growth (HT29 colon) | growth (SNB-75 CNS) | growth (SNB-19 CNS) | growth (U251 CNS) | growth (PC-3 prostate) | growth (SK-MEL-5 melanoma) | growth (UACC-62 melanoma) | growth (LOX IMVI melanoma) | growth (SK-MEL-28 melanoma) | growth (SK-MEL-2 melanoma) | growth (EKVX NSCLC) | growth (SN12C renal) | growth (UO-31 renal) | growth (TK-10 renal) | growth (ACHN renal) | growth (CAKI-1 renal) | growth (A498 renal) | growth (CCRF-CEM leukemia) | growth (MOLT-4 leukemia) |
| --- | --- | --- | --- | --- | --- | --- | --- | --- | --- | --- | --- | --- | --- | --- | --- | --- | --- | --- | --- | --- |
| Cc1cccc(NC(=O)CN2CCN(c3ncnc4c3cnn4-c3ccccc3)CC2)c1 | 55.4% | 76.1% | 100% | 83.1% | 89% | 63.1% | 78.5% | 67.9% | 88.1% | 90.1% | 80.2% | 85.9% | 83.4% | 54.9% | 130% | 79.9% | 82.9% | 98% | 76.7% | 75% |
| COc1cc(/C=C2\C(=N)N=C(SCc3nc4ccccc4[nH]3)NC2=O)ccc1O | 96.3% | 110% | 102% | 104% | 105% | 94.2% | 98.5% | 89% | 88% | 110% | 105% | 101% | 103% | 64.2% | 155% | 98.1% | 86% | 113% | 99.4% | 99.2% |
| C#CCOc1ccc(/C=N/Nc2nc(-c3ccc(Cl)cc3)cs2)cc1OC | 45.7% | 69.3% | 80.1% | 74.6% | 64.6% | 29.9% | 6.66% (active) | 54.7% | 58.6% | 79.5% | 38% | 59.5% | 67.7% | 52.5% | 131% | 68.6% | 52.6% | 69.8% | 36.2% | 21.7% |
| CC1(C)CC[C@]2(C(=O)O)CC[C@]3(C)C(=CCC4[C@@]5(C)C[C@@H](O)[C@@H]6OC(c7ccccc7F)OC[C@@]6(C)C5CC[C@]43C)C2C1 (stereo not given in full) | 5.25% (active) | 2.5% (active) | 29.1% | 20.3% | 3.62% (active) | 16% | -34.6% (active) | 0.203% (active) | -1.57% (active) | 19.7% | -14.8% (active) | 13.8% | 3.09% (active) | 4% (active) | 7.15% (active) | 4.14% (active) | 9.12% (active) | 31% | 17% | 2.87% (active) |
| Cc1cc(C)cc(NC(=O)Cn2cc(COn3nnc4ccccc43)nn2)c1 | 106% | 104% | 96.3% | 96.2% | 103% | 97.9% | 101% | 96.9% | 100% | 100% | 105% | 102% | 97.3% | 92.5% | 100% | 100% | 97.4% | 118% | 105% | 100% |
| O=C(NN1C(=O)/C(=C/C=C/c2ccc([N+](=O)[O-])o2)SC1=S)c1cccc(O)c1 | -65.1% (active) | -67.2% (active) | -71.3% (active) | -96.5% (active) | -96.2% (active) | -40.2% (active) | -100% (active) | -97.4% (active) | -93.5% (active) | -100% (active) | -88.2% (active) | -96.8% (active) | -99.8% (active) | -98.6% (active) | -96.3% (active) | -100% (active) | -100% (active) | 2.42% (active) | 0.334% (active) | 2.92% (active) |
| N/C(=N\c1nc2ccccc2s1)NC(=O)Nc1ccccc1Br | -4.76% (active) | -61.1% (active) | -33.3% (active) | 2.22% (active) | -53.3% (active) | 34.6% | -55.3% (active) | -7.53% (active) | -75.7% (active) | 28.5% | -0.501% (active) | 27.1% | -39.3% (active) | 11.3% | -15.6% (active) | -39.3% (active) | -17.4% (active) | 26.2% | 12.6% | 21.5% |
| O=c1cc(-c2ccccc2)oc2cc(OCCCC[P+](c3ccccc3)(c3ccccc3)c3ccccc3)cc(O)c12 | -94.2% (active) | -65% (active) | -80.7% (active) | -44.5% (active) | -57.4% (active) | -87.3% (active) | -98.4% (active) | -59.5% (active) | -90.1% (active) | -98.4% (active) | -94.1% (active) | -97.6% (active) | -49.5% (active) | -97.1% (active) | -81.8% (active) | -100% (active) | -97.1% (active) | -83.3% (active) | -75.9% (active) | -41.7% (active) |
| CN(C)c1nc(NCCNS(=O)(=O)c2ccc(C3=Nc4c(N)nc(N)nc4NC(c4ccc(F)cc4)C3)cc2)nc(Nc2ccc(F)cc2)n1 (stereo not given) | 44.7% | 10% | 58.6% | 46.1% | 31.6% | 18.9% | 21.3% | 45.2% | -40% (active) | 55.4% | 58.7% | 47.5% | 42.7% | 82.9% | 65.9% | 77.1% | 64.4% | 53.3% | 8.67% (active) | 6.56% (active) |
| COC1=C[C@]23CCC(=O)N2CCc2cc4c(cc2[C@@H]3[C@@H]1OC(=O)[C@H](C)O)OCO4 | -1.4% (active) | 1.93% (active) | -10.6% (active) | -1.61% (active) | -3.63% (active) | 14.8% | -2.42% (active) | 31.5% | -57.2% (active) | 15.1% | 58.5% | 43% | 57.8% | 26.4% | 47.7% | 5.84% (active) | 15% | -9.89% (active) | 1.16% (active) | 2.59% (active) |
| C#CCOc1cc(N(CC)CC)ccc1C(C(=O)NC(C)(C)C)N(C(=O)C1CCc2cc(F)ccc2O1)c1ccc(F)cc1 (stereo not given) | 44.6% | 61% | 60.5% | 41.6% | 37.9% | 17.6% | 33.9% | 35.5% | 42.3% | 66.7% | -24.7% (active) | 37.8% | 48.9% | 30.4% | 68.7% | 33.5% | 30.7% | 78.5% | 40.4% | 9.55% (active) |
| COc1cc2oc(-c3cccc(NC(=O)[C@H](CC(N)=O)NC(=O)OC(C)(C)C)c3)cc(=O)c2c(OC)c1OC | 99.8% | 97.8% | 95.9% | 96% | 90.1% | 75.8% | 87.6% | 82% | 81.5% | 94% | 103% | 99.1% | 96.9% | 80.1% | 118% | 80.7% | 84.5% | 93.8% | 54.5% | 65.1% |
| Cc1ccc(/C=C/c2n(Cc3ccc4ccccc4c3)c3ccccc3[n+]2Cc2ccc3ccccc3c2)cc1 | -86.2% (active) | -50.4% (active) | -88.3% (active) | -58.5% (active) | -42.1% (active) | -88.3% (active) | -100% (active) | -63.6% (active) | -87.9% (active) | -92.3% (active) | -97.7% (active) | -95.7% (active) | -56.1% (active) | -96% (active) | -80% (active) | -96.1% (active) | -94.6% (active) | -82.5% (active) | -66.1% (active) | -25.9% (active) |
| COc1ccc(/C=C/c2n(Cc3ccc4ccccc4c3)c3ccccc3[n+]2Cc2ccc3ccccc3c2)cc1 | -76.9% (active) | -97.1% (active) | -95.7% (active) | -94.6% (active) | -94.3% (active) | -25.1% (active) | -97.6% (active) | -90.5% (active) | -80.4% (active) | -89% (active) | -93.7% (active) | -82.7% (active) | -88.8% (active) | -93% (active) | -93.7% (active) | -100% (active) | -100% (active) | -79.8% (active) | -24.2% (active) | -2.71% (active) |
| CC1(C)CC[C@]2(C(=O)O)CC[C@]3(C)C(=CCC4[C@@]5(C)C[C@@H](O)[C@@H]6OC(c7cccc(Br)c7)OC[C@@]6(C)C5CC[C@]43C)C2C1 (stereo not given in full) | 20.7% | 21.5% | 85.1% | 47.1% | 22.9% | 25.3% | 41.3% | 55.5% | 16.5% | 74.2% | 65.8% | 27.8% | 46.3% | 30.3% | 35.4% | 19.4% | 39.4% | 69.5% | 27.5% | 13.2% |
